Assay outcomes deposited in PubChem BioAssay by National Center for Advancing Translational Sciences (NCATS).
Rows were chosen to be rich in hits. Some 4.4% of all compounds tested hit in one or more screens of this group.
TRHR PAM – TRH receptor (human) allosteric enhancement | AID 493056 | TRHR cells, fluo-8 calcium fluorescence, EC20 TRH enhancement | hit rate 0.66% among 360,000 | enhancement, % at 2 µM; in the data active = enhancement above about 30%; note: 0% is about no effect
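TRHR-expressing cells loaded with fluo-8 calcium dye were read kinetically (ex 480/em 530) during compound addition, then stimulated with an EC20 of TRH (10 nM final). Enhancement of the Gq-mediated intracellular calcium response was scored.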
D1 PAM – enhances dopamine response at the human D1 receptor | P21728 | HEK293 TREx D1 cells, calcium flux, dopamine EC20 potentiation | potentiation, % at 10 µM | hit rate 0.036% among 360,000 | AID 504651; in the data active = potentiation above about 30%; note: 0% is about no effect
USP1 inh – inhibitors of human USP1/UAF1 deubiquitinase. Potency, µM (highest dose often 57.1 µM), for the others: at the highest dose activity change, negative = inhibition, usual class: inhibitors. AID 743255. O94782. recombinant USP1/UAF1, Ub-Rhodamine cleavage fluorescence. hit rate 0.23% among 390,000; active = well fitted inhibition curve with a large enough effect; inconclusive = small, poorly fitted or top-dose-only effect; inactive = no such curve, though single readings can be large or run the other way; note: potency is the fitted concentration of half-maximal effect; % is set by controls: 0 for no effect and ±100 for the full control effect; nearly all actives have a fitted effect of over 60% in size
Target sequence (O94782 whole entry, looked up): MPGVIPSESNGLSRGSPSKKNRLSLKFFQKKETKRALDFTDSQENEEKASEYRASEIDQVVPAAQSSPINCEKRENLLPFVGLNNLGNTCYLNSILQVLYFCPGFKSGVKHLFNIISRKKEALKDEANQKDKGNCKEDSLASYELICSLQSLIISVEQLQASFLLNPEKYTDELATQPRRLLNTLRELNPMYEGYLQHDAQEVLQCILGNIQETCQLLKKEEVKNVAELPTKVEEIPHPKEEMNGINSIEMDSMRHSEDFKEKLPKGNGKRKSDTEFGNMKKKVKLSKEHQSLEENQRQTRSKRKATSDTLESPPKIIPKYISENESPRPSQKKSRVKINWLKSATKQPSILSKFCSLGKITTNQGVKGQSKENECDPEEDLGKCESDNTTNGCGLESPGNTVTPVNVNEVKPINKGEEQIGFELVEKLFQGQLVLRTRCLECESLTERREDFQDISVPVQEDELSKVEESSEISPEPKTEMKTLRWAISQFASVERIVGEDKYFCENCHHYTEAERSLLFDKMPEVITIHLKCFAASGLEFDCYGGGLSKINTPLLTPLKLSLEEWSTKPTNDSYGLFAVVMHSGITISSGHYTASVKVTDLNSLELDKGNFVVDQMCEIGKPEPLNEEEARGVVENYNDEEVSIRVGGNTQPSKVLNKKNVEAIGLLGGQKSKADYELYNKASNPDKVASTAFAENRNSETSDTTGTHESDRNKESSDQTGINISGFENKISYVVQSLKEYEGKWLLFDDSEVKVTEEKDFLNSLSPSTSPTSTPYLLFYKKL
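1 nM enzyme complex + cpd, 15 min RT; start with Ub-Rho 150nM final; kinetic fluorescence ex 480/em 540, 6 reads q60 s. Buffer 50mM HEPES pH 7.8, 0.5mM EDTA, 0.1 mg/ml BSA, 1mM TCEP, 0.01% Tween-20.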
TRHR agonist – TRH receptor (human) agonism | hit rate 0.18% among 360,000 | activation, % at 2 µM | P34981 | TRHR cells, calcium flux fluo-8, FDSS agonist mode | AID 493084; note: 0% is about no effect
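Agonist-mode FDSS calcium read (Ex 480/Em 530, 1 s cycles) in 1536-well TRHR cells with fluo-8 dye, after 10-cycle baseline and 23 nL compound addition; TRH at EC20 (10 nM final) added afterwards for the enhancer phase.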
D1 ag – activates the human D1 dopamine receptor; HEK293 T-REx D1 cells, calcium flux, agonist mode; activation, % at 2 µM; hit rate 1% among 360,000; AID 504660; note: 0% is about no effect
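Agonism was scored from calcium flux recorded over 180 s (1 read/s) after pintool compound addition, following a 10-cycle baseline. Cells were inducible force-coupled HEK293 TREx D1, plated overnight at 30 C and loaded with no-wash calcium dye.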
D1 antagonist – blocks dopamine activation of the human D1 receptor | P21728 | HEK293 TREx D1 cells, calcium flux, dopamine EC80; stronger effect = lower value | activity change, negative = inhibition, % at 10 µM | hit rate 3.2% among 360,000 | AID 504652; in the data active = activity change below about -30%; note: % is set by controls: 0 for no effect and ±100 for the full control effect
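Tetracycline-induced HEK293 Trex D1 cells, force-coupled to calcium, dye-loaded; compounds added and read 180 s, then EC80 dopamine added and calcium flux tracked kinetically another 180 s.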
The depositor's hits bear a star; ! = a repeat was not active. Cut-off read from the data, not from the text of the source, unless noted: active = activation above about 30%; inactive = the rest.

CC1CCN(S(=O)(=O)c2cccc(C(=O)N3CCN(c4ccc(F)cc4)CC3)c2)CC1 was read as TRHR PAM 10, D1 PAM -3, USP1 inh -18%, TRHR agonist -1, D1 ag 4 and D1 antagonist -39*.
CCN(CC)c1ccc(NC(=O)c2ccc3c(c2)OCO3)c(C)c1 was read as TRHR PAM -3, D1 PAM -6, USP1 inh -16%, TRHR agonist 0, D1 ag 4 and D1 antagonist -41*.
Screening Cc1oc(-c2ccccc2Cl)nc1Cn1c(SCc2cccc(F)c2)nc2cccnc21 returned TRHR PAM 1, D1 PAM 4, USP1 inh -35%, TRHR agonist 2, D1 ag 13 and D1 antagonist 7.
For COCCNC(=O)C1CCC(CNS(=O)(=O)c2cccc3nsnc23)CC1 (configuration not stated) the results were TRHR PAM -6, D1 PAM 2, USP1 inh -13%, TRHR agonist 0, D1 ag 1 and D1 antagonist 34.
For CCSCCOC(=O)C1=C(C)NC(=O)NC1c1ccc2c(c1)OCO2 (configuration not stated) the results were TRHR PAM 37*, D1 PAM -4, USP1 inh -25%, TRHR agonist 0, D1 ag 2 and D1 antagonist -9.
Screening CCOc1ccc(CNC(=O)c2cnc(SC)nc2C)cc1 returned TRHR PAM -2, D1 PAM -2, USP1 inh -14%, TRHR agonist 0, D1 ag 6 and D1 antagonist -21.
CSc1cccc(NC(=O)N2CCN(C)CC2)c1 was read as TRHR PAM 37*, D1 PAM -1, USP1 inh inconclusive, TRHR agonist 0, D1 ag 2 and D1 antagonist -2.
`C[C@@H](C(=O)Nc1ccc2c(c1)OCCO2)n1nnc2ccccc2c1=O` gave TRHR PAM 12, D1 PAM -4, USP1 inh -22%, TRHR agonist 0, D1 ag -1 and D1 antagonist -6.
Cc1ccc(C)c(NC(=O)CSc2ncc3c(n2)-c2ccccc2N(Cc2ccccc2C)S3(=O)=O)c1 was read as TRHR PAM 6, D1 PAM -3, USP1 inh -16%, TRHR agonist 0, D1 ag 3 and D1 antagonist -2.
For COc1ccc(-c2noc(-c3ccc(N4CCCCC4C)c([N+](=O)[O-])c3)n2)cc1OC (configuration not stated) the results were TRHR PAM -5, D1 PAM -1, USP1 inh -16%, TRHR agonist 0, D1 ag 5 and D1 antagonist 6.
CC(Oc1ccc2ccccc2c1)C(=O)NNC(=O)Nc1ccccc1 (configuration not stated) was read as TRHR PAM -1, D1 PAM 6, USP1 inh -9%, TRHR agonist 0, D1 ag 1 and D1 antagonist -37*.
CCCCNC(=O)/C=C/c1ccc(OC)c(Br)c1 was read as TRHR PAM -4, D1 PAM -12, USP1 inh -10%, TRHR agonist -1, D1 ag 0 and D1 antagonist -30*.
Screening COc1ccc(NC(=O)[C@@H]2[C@@H]3C(=O)N(C4CCCCC4)C(=O)[C@@H]3C3c4ccccc4C=CN32)cc1 (some centres not stated) returned TRHR PAM -3, D1 PAM 3, USP1 inh 32µM*, TRHR agonist -1, D1 ag 1 and D1 antagonist -5.
Screening Nc1ccc(-c2nc3ncccc3o2)cc1 returned TRHR PAM 2, D1 PAM -6, USP1 inh -12%, TRHR agonist 0, D1 ag -1 and D1 antagonist -34*.
`O=S(=O)(NCCCCNS(=O)(=O)c1c(F)cccc1F)c1ccc2c(c1)OCCO2` gave TRHR PAM 2, D1 PAM 0, TRHR agonist 0, D1 ag 1 and D1 antagonist -41*!.
`COc1cc(-c2nnc(SCC(=O)Nc3ccc(F)c(Cl)c3)o2)cc(OC)c1OC` gave TRHR PAM -15, D1 PAM -1, USP1 inh -26%, TRHR agonist -1, D1 ag 2 and D1 antagonist -11.
